The record followed here is PubChem BioAssay (Tox21).

Test [1] can be described thus: qHTS assay to identify small molecule antagonists of the sonic hedgehog signaling (Shh) pathway (AID 1259369; calls by dose curve; also: nearly all actives have a fitted effect of over 45% in size; also: potency is read from the fitted curve at half-maximal effect). An outline of the steps:
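3T3Gli1-Luc, conditioned-medium-stimulated, 24hr cpd, 37C/5% CO2; Gli1-driven firefly Luc luminescence after 30min RT with luciferase reagent. Cells plated 4hr before cpd.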
Background: In qHTS, concentration-response curves come from the screen itself.

Test [2] deals with Estrogen receptor beta (Homo sapiens) (UniProt Q92731). The test is described as follows: qHTS assay to identify small molecule agonists of the estrogen receptor beta (ER-beta) signaling pathway (AID 1259377; active = well fitted activation curve with a large enough effect in the signal ratio in the repeat runs, not every such curve was filed as active; the % refers to the signal ratio). An outline of the steps: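 Beta-lactamase reporter readout: fluorescence of LiveBLAzer B/G FRET substrate after 2 h at room temperature, following 16 h compound treatment of ER-beta-UAS-bla HEK293T cells at 37C in 2% charcoal-stripped FBS medium.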
Chain of Estrogen receptor beta (Homo sapiens) (Q92731 whole entry, looked up): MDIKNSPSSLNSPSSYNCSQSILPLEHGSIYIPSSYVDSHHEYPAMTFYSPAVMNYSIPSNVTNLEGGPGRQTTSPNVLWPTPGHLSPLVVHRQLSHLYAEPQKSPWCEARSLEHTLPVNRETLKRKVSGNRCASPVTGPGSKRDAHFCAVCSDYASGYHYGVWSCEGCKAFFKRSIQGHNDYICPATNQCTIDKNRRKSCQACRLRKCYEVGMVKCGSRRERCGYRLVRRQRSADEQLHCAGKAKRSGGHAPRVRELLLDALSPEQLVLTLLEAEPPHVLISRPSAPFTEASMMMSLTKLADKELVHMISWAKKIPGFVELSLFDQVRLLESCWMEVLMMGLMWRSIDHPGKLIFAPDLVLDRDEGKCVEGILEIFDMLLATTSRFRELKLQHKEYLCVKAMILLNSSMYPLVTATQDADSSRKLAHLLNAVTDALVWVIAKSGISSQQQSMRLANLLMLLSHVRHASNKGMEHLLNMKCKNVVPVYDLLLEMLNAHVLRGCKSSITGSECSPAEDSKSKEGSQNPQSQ

Test [3] has the same target. Put plainly: qHTS assay to identify small molecule antagonists of the estrogen receptor beta (ER-beta) signaling pathway (AID 1259378; active = well fitted inhibition curve with a large enough effect in the signal ratio in the repeat runs, not every such curve was filed as active; the % refers to the signal ratio; also: potency is read from the fitted curve at half-maximal effect). An outline of the steps: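 Antagonist mode: compounds added to beta-lactamase reporter HEK293T ER-beta-UAS cells stimulated with E2 (1nM final), 16 hr at 37C. LiveBLAzer B/G FRET substrate, 2 hours room temperature, fluorescence read-out.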

Test [4] can be described thus: qHTS assay to identify small molecule agonists of the androgen receptor (AR) signaling pathway in the presence of an antagonist - cell viability counter screen (AID 1259379). Also: nearly all actives have a fitted effect of over 25% in size. Also: potency is read from the fitted curve at half-maximal effect.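 As to activity change, negative = cytotoxicity: MDA-kb2 human breast cancer cells carrying an MMTV luciferase reporter; series mostly up to about 92 µM.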 The essentials: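 Cells: MDA-kb2 (MMTV-luc, AR and GR elements), 3,000/well, 5 hr settle. Added: nilutamide 3.0uM final, then compounds (15 conc.). Incubation: 16 hr, 37C, no CO2. Read-out: CellTiter-Fluor, 1 hr, fluorescence.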

The nature of test [5]: qHTS assay to identify small molecule agonists of the estrogen receptor beta (ER-beta) signaling pathway - cell viability counter screen (AID 1259380). Also: nearly all actives have a fitted effect of over 30% in size. An outline of the steps:
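HEK293T ER-beta-UAS-bla; 2% CS-FBS; 6 hr pre-plate, 16 hr cpd at 37C/5% CO2; LiveBLAzer read first, then CellTiter-Glo 30 min RT, luminescence.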

Test [6] can be described thus: qHTS assay to identify small molecule antagonists of the estrogen receptor beta (ER-beta) signaling pathway - cell viability counter screen (AID 1259382).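 Also: HEK293T cells carrying ER-beta-UAS-bla reporter stimulated with estradiol; series mostly up to about 92 µM; nearly all actives have a fitted effect of over 55% in size.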 The essentials:
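Cells: ER-beta-UAS-bla HEK293T, 2,000/well, 2% CS-FBS, 6 hr settle. Cpd + E2 (1nM final), 16 hr, 37C/5% CO2. Bla FRET substrate 2 hr RT, then CellTiter-Glo 30 min RT, luminescence.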

For test [7], the target named is Estrogen receptor (Homo sapiens) (UniProt P03372). Put plainly: qHTS assay to identify small molecule agonists of the estrogen receptor alpha (ER-alpha) signaling pathway in the presence of an antagonist (AID 1259383; calls by dose curve; also: top concentration of the series differs between compounds; nearly all actives have a fitted effect of over 15% in size). An outline of the steps: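 VM7Luc4E2, endog. ER-alpha + 4×ERE-luc; charcoal-stripped FBS, phenol red-free, 5 d; 24hr plating; +10.0nM ICI-182,780 (final); cpds 15 conc, 22hr, 37C/5% CO2; ONE-Glo luminescence.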
Chain of Estrogen receptor (Homo sapiens) (P03372 whole entry, looked up): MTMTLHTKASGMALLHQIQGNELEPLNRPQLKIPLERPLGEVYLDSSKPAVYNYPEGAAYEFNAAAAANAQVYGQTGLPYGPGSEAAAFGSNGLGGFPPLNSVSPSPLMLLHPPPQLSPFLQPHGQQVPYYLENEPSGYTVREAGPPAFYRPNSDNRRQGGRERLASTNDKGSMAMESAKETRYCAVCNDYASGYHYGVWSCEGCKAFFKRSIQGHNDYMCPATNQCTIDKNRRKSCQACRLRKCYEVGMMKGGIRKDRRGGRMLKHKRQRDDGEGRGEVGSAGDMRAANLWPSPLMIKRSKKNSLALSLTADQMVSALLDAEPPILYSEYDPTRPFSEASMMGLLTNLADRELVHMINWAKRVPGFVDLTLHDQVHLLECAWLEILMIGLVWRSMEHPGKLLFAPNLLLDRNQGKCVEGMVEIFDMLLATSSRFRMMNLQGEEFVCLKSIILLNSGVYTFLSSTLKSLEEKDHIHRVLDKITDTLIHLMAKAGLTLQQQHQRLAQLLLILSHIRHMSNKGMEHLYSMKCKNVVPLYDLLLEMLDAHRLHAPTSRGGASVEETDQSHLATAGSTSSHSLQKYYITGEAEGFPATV

Test [8] is described as follows: qHTS assay to identify small molecule agonists of the estrogen receptor alpha (ER-alpha) signaling pathway in the presence of an antagonist - cell viability counter screen (AID 1259386).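 Also: cells exposed to compounds for 22 h at 37 °C before the viability read; nearly all actives have a fitted effect of over 30% in size.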 Also: potency is read from the fitted curve at half-maximal effect. As to activity change, negative = cytotoxicity: series mostly up to about 92 µM. An outline of the steps: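 VM7Luc4E2, stripped-serum pre-culture 5 d; 24hr plating; +ICI-182,780 10.0nM final; cpds 15 conc, 22hr, 37C/5% CO2; CellTiter-Fluor added at 21hr, fluorescence 1hr later.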

For test [9], the target named is Progesterone receptor (Homo sapiens) (UniProt P06401). Put plainly: qHTS assay to identify small molecule agonists of the progesterone receptor (PR) signaling pathway (AID 1346784; calls by dose curve; also: nearly all actives have a fitted effect of over 30% in size). The essentials: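 HEK 293T PR-UAS-bla reporter cells, 2% charcoal-stripped FBS; 6 hr settle at 37C/5% CO2, compound (DMSO) 16 hr, LiveBLAzer B/G FRET substrate 2 hr RT, fluorescence intensity read.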
Chain of Progesterone receptor (Homo sapiens) (P06401 whole entry, looked up): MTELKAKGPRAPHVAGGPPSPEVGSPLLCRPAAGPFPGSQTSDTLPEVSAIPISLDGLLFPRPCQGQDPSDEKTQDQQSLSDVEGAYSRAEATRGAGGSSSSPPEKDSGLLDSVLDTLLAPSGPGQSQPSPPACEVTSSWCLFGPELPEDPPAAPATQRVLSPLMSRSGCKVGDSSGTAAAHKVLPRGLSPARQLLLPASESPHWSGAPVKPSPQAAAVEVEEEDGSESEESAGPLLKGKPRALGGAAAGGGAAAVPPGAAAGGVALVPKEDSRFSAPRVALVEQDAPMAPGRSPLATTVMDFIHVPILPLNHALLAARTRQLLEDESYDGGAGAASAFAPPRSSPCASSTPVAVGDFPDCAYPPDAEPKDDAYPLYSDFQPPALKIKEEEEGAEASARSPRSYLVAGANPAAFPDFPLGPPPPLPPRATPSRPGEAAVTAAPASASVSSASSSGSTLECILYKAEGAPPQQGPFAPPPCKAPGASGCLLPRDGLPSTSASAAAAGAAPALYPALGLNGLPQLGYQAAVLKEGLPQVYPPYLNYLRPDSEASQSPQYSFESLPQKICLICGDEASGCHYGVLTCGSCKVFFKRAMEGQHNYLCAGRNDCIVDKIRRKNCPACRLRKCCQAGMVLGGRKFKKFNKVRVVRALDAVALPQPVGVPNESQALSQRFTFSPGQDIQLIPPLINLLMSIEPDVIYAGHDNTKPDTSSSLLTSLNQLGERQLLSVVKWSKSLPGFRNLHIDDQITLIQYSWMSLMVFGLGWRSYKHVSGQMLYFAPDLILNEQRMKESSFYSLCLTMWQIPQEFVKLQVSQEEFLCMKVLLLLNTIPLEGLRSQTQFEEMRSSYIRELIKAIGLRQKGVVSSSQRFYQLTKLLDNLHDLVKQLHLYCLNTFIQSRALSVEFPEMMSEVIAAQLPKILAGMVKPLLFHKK

Test [10] has the same target. Put plainly: qHTS assay to identify small molecule antagonists of the progesterone receptor (PR) signaling pathway (AID 1346795; active = well fitted inhibition curve with a large enough effect in the signal ratio in the repeat runs, not every such curve was filed as active; the % refers to the signal ratio). An outline of the steps: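 Beta-lactamase reporter, HEK293T PR-UAS-bla line; 2% charcoal-stripped FBS; 6 hr pre-incubation, 37C/5% CO2. Compound + R5020 1 nM final, 16 hr. LiveBLAzer B/G FRET substrate, 2 hr RT; fluorescence intensity read.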

Test [11] is described as follows: qHTS assay to identify small molecule antagonists of the progesterone receptor (PR) signaling pathway - cell viability counter screen (AID 1346798). Also: series mostly up to about 92 µM; nearly all actives have a fitted effect of over 50% in size. An outline of the steps:
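Luminescence readout (CellTiter-Glo, 30 min, RT) of viability in PR-UAS-bla HEK293T cells exposed to compound and R5020 agonist for 16 hr at 37C, 5% CO2; run in the same wells as the beta-lactamase reporter read.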

Test [12] can be described thus: qHTS assay to identify small molecule agonists of the progesterone receptor (PR) signaling pathway - cell viability counter screen (AID 1346799; calls by dose curve; also: nearly all actives have a fitted effect of over 45% in size). An outline of the steps:
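HEK293T PR-UAS-bla, 3,000 cells/well, 2% charcoal-stripped FBS; 6 h settle, compound 16 h at 37C/5% CO2; LiveBLAzer 2 h RT, then CellTiter-Glo 30 min RT, luminescence read.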

Test [13] in a line: qHTS assay to identify small molecule antagonists of the TGF-beta/Smad signaling pathway - cell viability counter screen (AID 1346824). Also: nearly all actives have a fitted effect of over 50% in size. Also: potency is read from the fitted curve at half-maximal effect. An outline of the steps:
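Cytotoxicity counter-screen run in the same wells as the beta-lactamase Smad reporter read: CellTiter-Glo luminescence after 30 min at room temperature. HEK 293T SBE-bla cells had 5 hr compound exposure at 37 C with TGF-beta1 (0.25 ng/mL stock).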

The nature of test [14]: qHTS assay to identify small molecule agonists of the TGF-beta/Smad signaling pathway - cell viability counter screen (AID 1346829). Also: nearly all actives have a fitted effect of over 45% in size. Also: potency is read from the fitted curve at half-maximal effect. As to activity change, negative = cytotoxicity: top concentration of the series differs between compounds. An outline of the steps:
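After overnight seating at 37 C and 5% CO2, reporter cells got compounds for 5 hr and FRET substrate for 2 hr; cell viability then came from CellTiter-Glo luminescence.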

Test [15] can be described thus: qHTS assay to identify small molecule agonists of the TGF-beta/Smad signaling pathway (AID 1346859; active = well fitted activation curve with a large enough effect in the signal ratio in the repeat runs, not every such curve was filed as active; the % refers to the signal ratio; also: series mostly up to about 77 µM). An outline of the steps:
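Read-out: fluorescence at 460 and 530 nm (405 nm excitation) after a 2 hr room-temperature incubation with beta-lactamase FRET substrate. SBE-bla HEK 293T cells had been treated with test compounds for 5 hr at 37 C.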

Test [16] addresses Thyrotropin-releasing hormone receptor (Homo sapiens) (UniProt P34981). The test is described as follows: qHTS assay to identify small molecule antagonists of the thyrotropin-releasing hormone receptor (TRHR) signaling pathway (AID 1346877; active = well fitted inhibition curve with a large enough effect in the repeat runs, not every such curve was filed as active; also: series mostly up to about 51 µM). The essentials:
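Intracellular calcium fluorescence, read kinetically every second over 3 min, reports TRH-evoked signalling in HEK293 cells carrying TRHR. Test compounds were added 5 min ahead of a 1 nM TRH challenge.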

The target is the same in test [17]. Put plainly: qHTS assay to identify small molecule agonists of the thyrotropin-releasing hormone receptor (TRHR) signaling pathway (AID 1346891; calls by dose curve;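 also: HEK293 cells expressing TRHR with calcium dye readout; series mostly up to about 58 µM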). The essentials:
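HEK293/TRHR cells, 1500 per well, 18 h 37 °C; Ca dye 2 h 37 °C; pin-tool compound addition (agonist mode); kinetic fluorescence 3 min, 1 s reads; 15 concentrations, triplicate.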

Test [18] has as its target Androgen receptor (Homo sapiens) (UniProt P10275). Put plainly: qHTS assay to identify small molecule agonists of the androgen receptor (AR) signaling pathway in the presence of an antagonist (AID 1259381; calls by dose curve; also: nearly all actives have a fitted effect of over 15% in size). An outline of the steps: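 MDA-kb2 cells, 3,000/well, rested 5hr at 37C/0% CO2 → nilutamide 3.0uM final or buffer → compounds, 15 conc. → 16hr at 37C → ONE-Glo, 30min RT → luminescence.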

Test [19] in a line: qHTS assay to identify small molecule agonists or antagonists of the thyroid stimulating hormone receptor (TSHR) signaling pathway - wild type cell line counter screen (AID 1259384; calls by dose curve). The essentials: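 Counter screen in untransfected Hek293: compounds (15-point titration, triplicate) plus phosphodiesterase inhibitor Ro20-1724 added after 18 h plating; 30 min RT. Intracellular cAMP via competitive d2/cryptate immunoassay, 1 h incubation.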

Test [20] deals with Thyrotropin receptor (Homo sapiens) (UniProt P16473). Put plainly: qHTS assay to identify small molecule antagonists of the thyroid stimulating hormone receptor (TSHR) signaling pathway (AID 1259385; calls by dose curve; also: nearly all actives have a fitted effect of over 20% in size). An outline of the steps: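 Antagonist mode: compound-treated TSHR-expressing HEK293 cells were stimulated with 1.5 ng/mL TSH (final) in presence of Ro20-1724 for 30 min at RT. HTRF cAMP detection after 1 h; each compound tested at 15 concentrations, triplicate.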
Chain of Thyrotropin receptor (Homo sapiens) (P16473 whole entry, looked up): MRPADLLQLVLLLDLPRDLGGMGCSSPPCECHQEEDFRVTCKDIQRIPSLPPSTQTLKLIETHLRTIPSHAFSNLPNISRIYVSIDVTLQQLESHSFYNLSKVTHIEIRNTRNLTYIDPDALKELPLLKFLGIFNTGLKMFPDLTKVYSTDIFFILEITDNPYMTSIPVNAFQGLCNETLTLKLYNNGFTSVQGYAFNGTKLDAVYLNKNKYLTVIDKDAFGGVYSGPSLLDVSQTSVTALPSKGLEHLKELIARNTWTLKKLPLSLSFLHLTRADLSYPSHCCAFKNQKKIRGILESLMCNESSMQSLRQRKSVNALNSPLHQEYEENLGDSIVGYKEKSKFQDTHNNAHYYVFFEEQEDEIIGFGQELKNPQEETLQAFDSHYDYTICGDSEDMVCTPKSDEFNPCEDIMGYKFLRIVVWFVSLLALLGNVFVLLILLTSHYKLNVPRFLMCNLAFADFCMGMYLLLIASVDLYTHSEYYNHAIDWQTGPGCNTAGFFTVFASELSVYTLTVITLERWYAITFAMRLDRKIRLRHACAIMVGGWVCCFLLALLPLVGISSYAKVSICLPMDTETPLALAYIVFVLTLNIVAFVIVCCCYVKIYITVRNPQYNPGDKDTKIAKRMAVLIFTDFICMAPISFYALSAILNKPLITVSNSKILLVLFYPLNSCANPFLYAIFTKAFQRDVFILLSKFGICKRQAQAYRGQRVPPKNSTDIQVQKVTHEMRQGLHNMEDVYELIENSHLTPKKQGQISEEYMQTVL

Records with an inconclusive call do not appear. The source holds several records for some structures; these can differ, active in one and inactive in another. Activity calls are given as the source filed them. Unless noted, calls follow the shape of the dose curve; as a rule, active = well fitted curve in the direction sought with a large enough effect in the repeat runs; inconclusive = weak or mixed curves; inactive = no such curve, though single readings can be large; an effect the other way counts as inactive or inconclusive.
% is scaled to controls: 0 for no effect and ±100 for the full control effect.

Chain of Thyrotropin-releasing hormone receptor (Homo sapiens) (P34981 whole entry, looked up): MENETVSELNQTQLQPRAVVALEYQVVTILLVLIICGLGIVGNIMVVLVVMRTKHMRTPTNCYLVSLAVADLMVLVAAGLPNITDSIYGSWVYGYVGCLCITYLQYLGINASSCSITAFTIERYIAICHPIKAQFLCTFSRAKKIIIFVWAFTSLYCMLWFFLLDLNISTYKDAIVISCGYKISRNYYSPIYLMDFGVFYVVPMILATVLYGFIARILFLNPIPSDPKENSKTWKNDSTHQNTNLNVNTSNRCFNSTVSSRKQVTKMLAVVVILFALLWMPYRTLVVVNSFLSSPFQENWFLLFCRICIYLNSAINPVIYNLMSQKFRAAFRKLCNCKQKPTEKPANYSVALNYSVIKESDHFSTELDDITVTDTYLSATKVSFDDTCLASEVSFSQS
Chain of Androgen receptor (Homo sapiens) (P10275 whole entry, looked up): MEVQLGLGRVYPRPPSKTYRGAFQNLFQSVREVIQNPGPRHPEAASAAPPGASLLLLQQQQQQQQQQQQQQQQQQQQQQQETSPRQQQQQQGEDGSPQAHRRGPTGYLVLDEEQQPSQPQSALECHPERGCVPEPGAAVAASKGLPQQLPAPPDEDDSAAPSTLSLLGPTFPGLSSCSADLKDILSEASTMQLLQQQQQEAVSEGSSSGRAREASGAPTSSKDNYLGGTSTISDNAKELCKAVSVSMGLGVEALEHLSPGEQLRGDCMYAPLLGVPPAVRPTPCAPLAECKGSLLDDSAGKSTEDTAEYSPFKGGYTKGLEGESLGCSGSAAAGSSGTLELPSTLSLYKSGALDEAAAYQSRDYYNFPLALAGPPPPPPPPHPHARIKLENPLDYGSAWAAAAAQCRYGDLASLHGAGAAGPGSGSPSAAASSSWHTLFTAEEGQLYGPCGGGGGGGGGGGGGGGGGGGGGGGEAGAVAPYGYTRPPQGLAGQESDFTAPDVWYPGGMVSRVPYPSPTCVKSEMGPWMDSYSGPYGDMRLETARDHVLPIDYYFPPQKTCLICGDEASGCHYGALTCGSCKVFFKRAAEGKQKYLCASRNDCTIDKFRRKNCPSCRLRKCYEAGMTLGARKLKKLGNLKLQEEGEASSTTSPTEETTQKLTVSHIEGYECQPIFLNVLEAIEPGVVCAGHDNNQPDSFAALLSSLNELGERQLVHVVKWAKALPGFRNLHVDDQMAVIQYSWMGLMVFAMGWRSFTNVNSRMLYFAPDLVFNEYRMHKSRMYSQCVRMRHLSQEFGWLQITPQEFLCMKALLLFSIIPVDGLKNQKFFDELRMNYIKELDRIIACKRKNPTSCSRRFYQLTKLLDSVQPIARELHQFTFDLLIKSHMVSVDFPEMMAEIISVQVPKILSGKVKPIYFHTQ

Regarding `CC1=CC(C)(C)Nc2ccccc21`, the Potency entry in test [1], in [2], in test [3], in test [4], in test [5] and in [6] was “inactive” each time. The Potency entry in test [7], in test [8], in test [9], in [10], in [11] and in [12] was “inactive” throughout. In addition, the Potency result in [13], in test [14], in [16] and in test [17] was “inactive” each time. Moreover, the result in test [15] was inactive.

In the case of `O=Cc1ccccc1C=O`, the Potency in test [1] was 2.43 µM (active) and inactive; in test [3] it was 54.5 µM (active) and inactive. Also, the Potency entry in test [2], in [4], in test [5], in test [18], in test [6] and in test [7] was “inactive” in each case. For the same compound, the Potency result in test [19], in [20], in test [8], in [9], in [10] and in test [11] was “inactive” throughout. For the same compound, the Potency entry in test [12], in test [13], in test [14], in test [16] and in test [17] was “inactive” throughout. Moreover, the call in [15] was inactive.

As for `FC(F)(F)C(Cl)Br` (configuration not stated), the Potency entry in test [1], in test [2], in test [3], in test [4], in test [5] and in [6] was “inactive” throughout. Besides, the Potency entry in test [7], in [19], in test [20], in [8], in [9] and in test [10] was “inactive” in each case. Further, the Potency result in [11], in [12], in test [13] and in test [14] was “inactive” each time. The call in test [15] was inactive.

Turning to `CCCCCCCCCCCCCO`, the Potency result in test [1], in [2], in [3], in test [4], in test [5] and in test [6] was “inactive” throughout. The Potency entry in test [7], in test [8], in test [9], in test [10], in [11] and in test [12] was “inactive” in each case. In addition, the Potency result in [13], in test [14], in [16] and in [17] was “inactive” throughout. Besides, the result in [15] was inactive.

Take `COc1ccc2nc(N)sc2c1`: the Potency result in [1], in test [2], in test [3], in test [4], in [5] and in test [18] was “inactive” each time. Moreover, the Potency result in test [6], in [7], in test [19], in test [8], in test [9] and in test [10] was “inactive” in each case. The Potency result in [11], in test [12], in test [13] and in test [14] was “inactive” each time. In addition, the compound was classed as inactive in test [15].

With `Cc1ccc(N)c([N+](=O)[O-])c1`, the Potency entry in [1], in test [2], in [3], in [4], in [5] and in test [6] was “inactive” throughout. Besides, the Potency result in test [7], in [19], in test [20], in test [9], in test [11] and in test [12] was “inactive” each time. The Potency result in [13], in test [14], in [16] and in test [17] was “inactive” throughout. For the same compound, in test [15], the result was inactive.

`O=[Se](O)O`: the Potency entry in [1], in test [2], in test [3], in test [6], in [7] and in [19] was “inactive” each time. Besides, the Potency entry in test [20], in [9], in [10], in [11], in test [12] and in test [16] was “inactive” each time. Also, the Potency entry in [17] is “inactive”. Also, the Potency in [4] is 8.64 µM (active); in test [8], 38.6 µM (active); in test [13], 2.46 µM (active); in test [14], 2.19 µM (active). Besides, the values for the activity change, negative = cytotoxicity in [5], in test [8] and in test [14] were 1.8% [at 19 µM] (inactive), 10.8% [at 19 µM] (inactive) and 8.13% [at 15.8 µM] (inactive), respectively. Also, the viability change, negative = cytotoxic in test [13] is 0.606% [at 15.8 µM] (inactive). For the same compound, the activation in test [15] was -0.714% [at 15.8 µM] (inactive).
